Data as given in ChEMBL document CHEMBL4513216, “Probing the Open Global Health Chemical Diversity Library for Multistage-Active Starting Points for Next-Generation Antimalarials” (ACS Infect Dis, 2020).
About 8,600 (12%) of roughly 69,000 compounds showed an effect of 50% or more. The sample as a whole holds a higher share of strong results than the screen did.

Each compound was assayed on Plasmodium berghei (assay: Screen against P. berghei liver stage (PbLuc), transformed with Luciferase, at 10uM). Conditions: tested at 10 uM.
Format: functional, HepG2

Structure (SMILES) | INHIBITION
Cc1cc2c(cc1Cl)C=CC1(CCN(C(=O)N3CCOCC3)CC1)O2 | 89.9%
Cc1nn(C)c(C)c1OCC(=O)NCc1cccc(CO)c1 | -8.92%
Cc1nn(C)c2ncc(CN3CCCCCC3)cc12 | 44.9%
CN(Cc1ccc([S+](C)[O-])cc1)c1ccccn1 (stereo not drawn) | 40.5%
Cc1nn(C)c(N(C)C)c1CNCc1ccc(Cn2cncn2)cc1 | -56.7%
Cn1cc(N)c(-c2nnc3n2CCCC3)n1 | 42.6%
CCN1CCN(C(=O)NCCOc2ccc3c(c2)OCO3)CC1 | 2.63%
CSC1(CNC(=O)N(C)Cc2ccc(C)s2)CCOCC1 | 57.3%
COc1ccc(CN2CCC3(CC2)CCN(c2ncccn2)CC3)cc1 | 67.7%
CNC(=O)CN(C)c1nc(-c2ccncc2)nc2c1CCN(C(C)=O)C2 | 31.8%
CO[C@H]1CO[C@@]2(CCCN(C(=O)C3CC=CC3)C2)C1 | 22.2%
CC(C)OCCCNC(=O)CC1(Cn2cnnn2)CCCCC1 | -22.2%
CC(C)(C)CN[C@@H]1CO[C@H](CNC(=O)C2CCCC2)[C@H]1O | 51%
COc1ncnc(N)c1CNCc1ccccc1-n1cccn1 | 30.9%
Cc1cnc(C(=O)N2CCCN(c3nc(C)cs3)CC2)cn1 | -5.25%
CCN1CCC(NC(=O)CN2CCCC2Cn2cccn2)CC1 (stereo not drawn) | 19%
CCN1CC2(CCN(C(=O)C(C)Oc3cccc(Cl)c3)CC2)OC1=O (stereo not drawn) | 14.9%
O=S(=O)(NCc1ccc(S(=O)(=O)N2CCCC2)s1)c1ccc(F)cc1Cl | 18.3%
O=C(c1ccccc1F)N1CCN(CCCn2cncn2)CC1 | 32.3%
CS(=O)(=O)NC[C@]12COC[C@H]1CN(C(=O)C1CCCCC1)C2 | 13.6%
c1ccc(CN2CCN(Cc3cscn3)CC2)cc1 | 19.4%

Structure (SMILES) | INHIBITION
Cc1nnc([C@H]2C[C@@H]3CCN(Cc4cc(C)on4)C[C@H]3O2)[nH]1 | 35.8%
Cc1csc(C2CCCN(C(=O)c3c(C)nn4cccnc34)C2)n1 (stereo not drawn) | -2.53%
CCOCc1cccc(NCc2c[nH]nc2-c2cccnc2)c1 | 49.1%
CN(C)C(=O)CN1C[C@H]2CC[C@@H](C1)N(Cc1ccc(Cl)cc1Cl)C2 | 19.1%
CN(Cc1cccs1)C(=O)CN1CCCCC1Cn1cncn1 (stereo not drawn) | 59.3%
OC(CNC1CCSCC1)c1cccc(OCc2ccccc2)c1 (stereo not drawn) | 44.5%
COc1ncccc1C(=O)N1CC[C@]2(C[C@@H](Oc3cccnc3)CO2)C1 | 6.66%
CNC(=O)C(C)(C)NC(=O)c1cc(COc2ccccc2OC)[nH]n1 | 63.7%
Cc1ccc(-c2cc(C(=O)N(C)Cc3noc4c3CCCC4)[nH]n2)s1 | -14.3%
CN(C)c1ncc(I)c(C2CCCN2S(C)(=O)=O)n1 (stereo not drawn) | 7.19%
Cc1ccc(CN2CCC3(CC2)CCN(Cc2ccoc2)CC3)cc1 | -34.6%
Cc1ccc(CN2Cc3nnn(C)c3C(COCc3ccccc3)C2)o1 (stereo not drawn) | 28.4%
CN1C(=O)COc2ccc(C(=O)Cn3cnc4ccccc4c3=O)cc21 | -35.1%
Fc1cnc(N2CCO[C@H]3[C@H](OCC4CCOCC4)CC[C@@H]32)nc1 | 38.5%
O=C(NC1CCC1)[C@@H]1C[C@@H]2CCN(Cc3cccs3)C[C@@H]2O1 | 50%
Cc1noc(C)c1CNCC1COCc2c(-c3ccsc3)nnn2C1 (stereo not drawn) | -57.1%
O=C(c1c[nH]cn1)N1CCC(F)(F)C2(CCN(c3cccc(F)c3)C2)C1 (stereo not drawn) | 21.7%
O=C(C[C@@H]1COC[C@H]2CN(CC3CCOCC3)C[C@@H]12)N1CCCCO1 | 76.4%
CC(C)CCNC(=O)c1sccc1N(C)S(=O)(=O)c1ccccc1 | 0%
CC(NC(=O)c1ccc(F)cc1F)c1cnn(C)c1 (stereo not drawn) | 33.3%
CC(C)NC(=O)N1CCC2(CC1)CC[C@@]1(C(=O)N(C)C)CN(C)C[C@@H]21 | 67.5%

Structure (SMILES) | INHIBITION
Cc1nn(C)cc1Cn1c(=O)ccc2ccccc21 | 33%
COc1ccc(CC(=O)NCCCc2nnc3nc(C)cc(C)n23)cc1 | 52.7%
Cc1ncc(CC(=O)N2CCC3(CCC(=O)N(CCO)C3)CC2)c(=O)[nH]1 | 46.1%
CNC(=O)[C@H]1C[C@H]2OCC[C@H]2N(CC2CCOCC2)C1 | 10.5%
CCCC1CCCN(C(=O)CCn2cccn2)CC1 (stereo not drawn) | 30.76%
O=C(NCC(F)F)c1cc(-c2ccccc2)nc2ncnn12 | 60.2%
COCc1ccc(C(=O)N2CCC(Oc3ccccc3OC)CC2)s1 | -3.83%
COc1ncc(CN2CCC3(CCCN(CC4CCC4)C3)C2)cn1 (stereo not drawn) | 17.8%
CC(C)Sc1ccc(C(C)Nc2nc3c(cnn3C)c(=O)[nH]2)cc1 (stereo not drawn) | 76.8%
Cc1cnn(CCNCC(=O)NC(C)c2ccc3c(c2)OCCO3)c1 (stereo not drawn) | 8.64%
CC(C)c1nc(CN2CCN(C(=O)CN3CCOCC3)CC2)no1 | 13.3%
CN(C)CCO[C@H]1CN(CC2CC2)[C@@H]2CCCO[C@H]12 | 25.8%
O=C(c1cc(Cl)c2c(c1)OCCCO2)N(CC1CCOC1)C1CC1 (stereo not drawn) | 30.9%
CCn1nc(C)c2nc(C(C)C)nc(NCC(C)O)c21 (stereo not drawn) | -3.11%
CC(=O)N[C@H]1CCO[C@@H](c2cccc(NC(=O)c3cccc(F)c3)c2)C1 | 6.74%
Cc1cccc(-c2nc(CNC3CCc4ncnn4C3)no2)c1 (stereo not drawn) | 23.7%
Cc1ccc(CN2C[C@@H]3COC[C@H](C(=O)N4CCCCO4)[C@@H]3C2)o1 | 14.8%
Cn1ncc2c(=O)[nH]c(CN3CCCC3Cc3ccc(F)cc3)nc21 (stereo not drawn) | -5.07%
Cc1cnc(N2C[C@@H]3[C@@H](C2)OCC(=O)N3CCN(C)C)nc1 | 73.3%
COc1ccccc1N1CCN(C(=O)CCn2ccc(C)n2)CC1 | 16.2%
Cc1noc(C)c1CN(C)c1ncnc2onc(C)c12 | 74.7%
